# Assay results as given in PubChem BioAssay AID435030 (The Scripps Research Institute Molecular Screening Center, 2010).
# Screen size: about 330,000 compounds; about 940 (0.28%) were called active. Cut-off read from the data, not from the text of the source: active = inhibition above about 12%; inactive = the rest. The entries come from a sample that favours actives as a whole.
# Experiment: reduced growth of AddAB-expressing E. coli cells – absorbance, AddAB inhibitor project, primary screen (AID 435030);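 note: 0% = vehicle wells of infected cells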
# Conditions: E. coli expressing H. pylori AddAB, at 11.9 µM, hits give high values
row,Structure (SMILES),inhibition
1,CCc1ccc(OCC(=O)N2CCN(CC(=O)Nc3ccccc3Cl)CC2)cc1,-0.08% (inactive)
2,O=[N+]([O-])c1cnc2ccc3ccccc3c2c1,50.7% (active)
3,Cc1ccc(-c2nn(CCC#N)cc2C(=O)O)cc1C,2.06% (inactive)
4,CCc1nc2ccccc2c(=O)n1-c1cccc(OC)c1,1.96% (inactive)
5,C[C@]12CC[C@H](O)CC1=C([N+](=O)[O-])CC1C2CC[C@@]2(C)C1CC[C@@H]2O (stereo not given in full),1.39% (inactive)
6,C/C(=N/O)c1ccc2ccc3ccccc3c2c1,1.43% (inactive)
7,COc1ccc(S(=O)(=O)NCc2ccc(C(=O)N3CCC4(CC3)OCCO4)cc2)cc1,2.3% (inactive)
8,Cc1ccc(-n2c(-c3ccc([N+](=O)[O-])cc3)nc3ccccc3c2=O)cc1,0.16% (inactive)
9,c1ccc2sc(N3CCNCC3)nc2c1,-0.09% (inactive)
10,CN(C)S(=O)(=O)c1cc(C(=O)N2CCC(C(=O)O)(c3ccccc3)CC2)ccc1Cl,23.8% (active)
